For 16 compounds, composite z-score and z-score results are on record in PubChem BioAssay.

SMILES strings stand for the structures. The source made the active and inactive calls.

For assay [1], the system named is Plasmodium falciparum Sir2 (PF13_0152, Sir2A). The assay is described as follows: Plasmodium falciparum Sir2A binding compounds – biochemical, small-molecule microarray, 635 nm fluorescence, primary screen (AID 1098).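 Note: score merges spot fluorescence intensity with its signal-to-noise ratio.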 The following applies: fluorescence 635 nm, higher = more signal.
Assay [2] can be described thus: probe aDKK1 binding to arrayed compounds – biochemical, biotinylated probe, 635/667 nm fluorescence, primary screen (AID 1099).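 Note: score merges 667nm spot fluorescence with signal to noise across triplicate slides; reference of the scale not given here.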 The note with it: small-molecule microarray, higher = more signal.
The nature of assay [3]: probe aCHRDL2 binding to arrayed compounds – biochemical, biotinylated probe, 635/667 nm fluorescence, primary screen (AID 1100). The note with it: small-molecule microarray, higher = more signal.
Assay [4] is described as follows: change in splice reporter luminescence, either direction, cell-based, HEK293, spliceosome inhibition project, primary screen (AID 1101).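 Note: HEK293 cells carrying a splicing-competent luciferase reporter gene; test concentration not given here.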 The note with it: HEK293 splicing luciferase reporter, 24 h, higher = more signal, called active from +8 up or from −8 down. For orientation: Reporter assays use an easily measured gene product as a stand-in for the process of interest.

The target in assay [5] is Fibroblast growth factor 10 (Homo sapiens) (UniProt O15520). The assay is described as follows: compounds binding fibroblast growth factor 10 – biochemical, small-molecule microarray, 635 nm fluorescence, primary screen (AID 1102). The following applies: FGF10 binding, fluorescence 635 nm, higher = more signal.
The subject of assay [6] is glycogen synthase kinase-3 (GSK3A per assay name; protocol says GSK3B). The assay is described as follows: compounds binding glycogen synthase kinase-3 – biochemical, small-molecule microarray, 635 nm fluorescence, GSK3A, primary screen (AID 1103). Note: the record names both GSK3A and GSK3B. The following applies: fluorescence 635 nm, higher = more signal.
The target of assay [7] is Epidermal growth factor receptor (Homo sapiens) (UniProt P00533). The assay is described as follows: compounds binding epidermal growth factor receptor – biochemical, small-molecule microarray, 635 nm fluorescence, primary screen (AID 1104).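 Note: score merges 667 nm emission intensity with spot signal to noise over triplicate slides.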 The following applies: EGFR binding, higher = more signal.
In assay [8] the target is Follistatin-related protein 3 (Homo sapiens) (UniProt O95633). The assay is described as follows: compounds binding follistatin-related protein 3 – biochemical, small-molecule microarray, 635 nm fluorescence, primary screen (AID 1105).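 Note: score merges emission near 667 nm and signal to noise per printed spot across three slides.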 The note with it: FSTL3 binding, higher = more signal.
The target of assay [9] is Dickkopf-related protein 1 (Homo sapiens) (UniProt O94907). The assay is described as follows: small molecules binding DKK1 protein – biochemical, small-molecule microarray, 635 nm fluorescence scan, primary screen (AID 1106).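 Note: score merges emission near 667 nm with signal to noise over three replicate slides.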 The following applies: higher = more signal.
For assay [10], the system named is Inhibin beta A chain (activin A). The assay can be described thus: small molecules binding activin A – biochemical, small-molecule microarray, 635 nm fluorescence scan, primary screen (AID 1107).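 Note: mouse activin A protein probed at 4.33 µg/mL on printed slides; score merges bound-protein fluorescence near 667 nm with spot signal-to-noise.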 The following applies: INHBA, higher = more signal.

Sequence of Epidermal growth factor receptor (Homo sapiens) (P00533 whole entry, looked up): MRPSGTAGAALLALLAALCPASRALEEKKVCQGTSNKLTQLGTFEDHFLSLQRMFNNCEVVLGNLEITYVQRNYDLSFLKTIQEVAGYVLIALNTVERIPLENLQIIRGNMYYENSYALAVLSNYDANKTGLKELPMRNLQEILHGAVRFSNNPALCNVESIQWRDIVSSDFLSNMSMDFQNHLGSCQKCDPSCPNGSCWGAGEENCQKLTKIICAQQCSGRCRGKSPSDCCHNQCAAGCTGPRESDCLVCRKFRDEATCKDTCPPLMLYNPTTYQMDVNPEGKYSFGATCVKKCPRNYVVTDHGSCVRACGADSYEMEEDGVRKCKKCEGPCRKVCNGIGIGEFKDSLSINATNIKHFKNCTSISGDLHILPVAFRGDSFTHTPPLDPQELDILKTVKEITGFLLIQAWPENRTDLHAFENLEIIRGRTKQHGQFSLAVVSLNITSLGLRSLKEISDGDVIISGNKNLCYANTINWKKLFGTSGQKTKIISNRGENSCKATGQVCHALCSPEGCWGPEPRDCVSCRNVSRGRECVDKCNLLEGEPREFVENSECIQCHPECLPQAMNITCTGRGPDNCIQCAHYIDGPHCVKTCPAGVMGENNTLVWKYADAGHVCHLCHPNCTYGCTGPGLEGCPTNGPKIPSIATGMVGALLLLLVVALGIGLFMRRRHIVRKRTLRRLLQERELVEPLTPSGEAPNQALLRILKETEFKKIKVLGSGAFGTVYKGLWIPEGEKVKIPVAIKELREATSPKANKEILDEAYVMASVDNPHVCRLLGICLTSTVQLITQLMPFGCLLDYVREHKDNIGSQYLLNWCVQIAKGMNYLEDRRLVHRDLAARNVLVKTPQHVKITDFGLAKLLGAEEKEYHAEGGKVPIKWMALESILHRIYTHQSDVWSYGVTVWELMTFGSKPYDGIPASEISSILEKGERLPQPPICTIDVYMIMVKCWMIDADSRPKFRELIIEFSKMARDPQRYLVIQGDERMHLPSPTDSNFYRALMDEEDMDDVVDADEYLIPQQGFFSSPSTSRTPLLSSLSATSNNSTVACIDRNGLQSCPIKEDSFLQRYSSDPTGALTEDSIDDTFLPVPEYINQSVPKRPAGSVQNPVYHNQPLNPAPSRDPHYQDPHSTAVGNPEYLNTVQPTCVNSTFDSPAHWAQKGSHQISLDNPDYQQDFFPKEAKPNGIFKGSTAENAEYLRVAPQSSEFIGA
Sequence of Follistatin-related protein 3 (Homo sapiens) (O95633 whole entry, looked up): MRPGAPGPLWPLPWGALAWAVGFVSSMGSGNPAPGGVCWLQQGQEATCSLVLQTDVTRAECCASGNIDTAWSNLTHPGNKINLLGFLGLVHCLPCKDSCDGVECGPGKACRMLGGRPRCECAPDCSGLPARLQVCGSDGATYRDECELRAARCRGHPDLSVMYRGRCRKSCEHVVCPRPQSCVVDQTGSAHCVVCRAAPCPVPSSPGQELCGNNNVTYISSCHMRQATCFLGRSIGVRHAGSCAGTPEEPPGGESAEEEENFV
Sequence of Fibroblast growth factor 10 (Homo sapiens) (O15520 whole entry, looked up): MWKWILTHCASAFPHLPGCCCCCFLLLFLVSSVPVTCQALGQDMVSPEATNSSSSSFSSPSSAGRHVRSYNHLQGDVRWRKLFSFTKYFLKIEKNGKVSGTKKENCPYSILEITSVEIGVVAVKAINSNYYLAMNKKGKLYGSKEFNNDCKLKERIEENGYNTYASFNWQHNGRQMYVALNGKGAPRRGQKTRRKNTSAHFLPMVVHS
Sequence of Dickkopf-related protein 1 (Homo sapiens) (O94907 whole entry, looked up): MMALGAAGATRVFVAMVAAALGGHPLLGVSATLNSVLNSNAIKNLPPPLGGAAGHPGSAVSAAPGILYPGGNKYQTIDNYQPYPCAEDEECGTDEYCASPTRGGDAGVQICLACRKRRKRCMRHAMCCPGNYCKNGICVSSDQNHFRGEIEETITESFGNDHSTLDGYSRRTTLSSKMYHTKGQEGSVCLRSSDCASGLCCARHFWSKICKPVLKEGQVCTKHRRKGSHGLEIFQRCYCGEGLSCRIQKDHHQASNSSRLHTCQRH

On to `CON=C1c2cc(OC)ccc2O[C@H](c2cccc(OC)c2)[C@H]1O`, for which the composite z-score in assay [1] was 0.386; in assay [2], -0.0086; in [3], -0.365; in [5] it was 0.934; in assay [6] it was 0.498; in assay [7] it was 0.52. The composite z-score stood at 0.81 in [8], 0.636 in assay [9] and 0.593 in assay [10]. Moreover, in assay [4], the z-score was -0.268 (inactive).

With `COc1ccc(COC(=O)NN=C2C[C@@H](O)[C@@H](O)[C@@H]3[C@@H]4C(=O)N(C(C)(C)C)C(=O)[C@@H]4CC[C@@H]23)cc1`, the composite z-score in [1] was 0.182; in assay [2] it was -0.163; in [3] it was -0.64; in assay [5], 0.189; in assay [6] it was 0.787; in assay [7] it was 0.314. In addition, the composite z-score in assay [8] was 0.967; in assay [9], 1.16; in assay [10] it was -0.105. Besides, the z-score in assay [4] is 0.992 (inactive).

On to `COc1ccc(O[C@H]2C=C[C@@H](c3ccccc3)O[C@@H]2COC(=O)CCC(C)=NOC[C@@H](O)COCc2ccco2)cc1`, for which the composite z-score was -1.47 in assay [1]; -0.866 in [2]; 0.0183 in [3]; -2.67 in [5]; -1.95 in [6]; -2.8 in assay [7]. Besides, the composite z-score in assay [8] is -2.9; in assay [9] it was -1.99; in [10], -0.0879. For the same compound, the z-score in assay [4] was -0.909 (inactive).

In the case of `O=C1CCCC=C1C(O)c1ccc([N+](=O)[O-])cc1` (stereo not given), the composite z-score was -0.805 in [1]; -0.0341 in [2]; -0.429 in assay [3]; 0.59 in assay [5]; 0.288 in assay [6]; 0.406 in [7]. Besides, the composite z-score in assay [8] amounted to 0.211; in assay [9], 0.133; in [10], 0.478. For the same compound, in assay [4], the z-score was -0.337 (inactive).

Regarding `COC(=O)CC=C[C@@H](C)[C@@H](C=NOC[C@@H](C)[C@H](OCc1ccccc1)C(C)C)NS(=O)(=O)c1ccc(C)cc1`, the composite z-score in assay [1] is -0.196; in assay [2], -0.439; in [3], -0.75; in assay [5], -0.714; in assay [6] it was -1.15; in [7] it was -0.0573. The composite z-score in [8] was -0.888; in [9] it was 0.0424; in assay [10], 0.168. In assay [4], the z-score is -0.21 (inactive).

For the compound `CCN1C(=O)[C@H]2[C@H]3[C@H](O)[C@H](O)CC(=NOCC=C(C)CCC=C(C)C)[C@@H]3CC[C@H]2C1=O`, the composite z-score was 0.882 in assay [1]; -0.214 in assay [2]; -0.717 in assay [3]; 1.21 in [5]; 0.938 in assay [6]; 1.53 in [7]. The results for the composite z-score in assay [8], in [9] and in assay [10] were 0.972, 1.16 and 1.18, respectively. For the same compound, in [4], the z-score is 0.486 (inactive).

For `CCN1C(=O)[C@H]2[C@H]3[C@H](O)[C@H](O)CC(=NO[C@@H]4O[C@H](CO)[C@@H](O)[C@H](O)[C@H]4O)[C@H]3CC[C@H]2C1=O`, the composite z-score in assay [1] was 0.0675; in [2], -0.219; in assay [3] it was -0.447; in assay [5] it was 0.456; in assay [6] it was 0.342; in assay [7] it was 0.933. The composite z-score in assay [8] is 0.619; in assay [9], 0.611; in [10], 0.182. The z-score in assay [4] was -0.0478 (inactive).

Consider `COC(=O)[C@H](C)NC(=O)CCC1CC(OC(=O)NCc2ccc3c(c2)OCO3)CC2(CCCC(COC(=O)NCCC(C)C)O2)O1` (stereo not given in full), for which the composite z-score in assay [1] was 0.624; in assay [2], -0.076; in assay [3], -0.434; in [5] it was 0.412; in [6], 0.69; in [7], 0.0295. For the same compound, the composite z-score is 0.505 in [8], 0.205 in [9] and -2.25 in [10]. Also, the z-score in [4] is 0.0265 (inactive).

As for `COC(=O)[C@H](Cc1ccccc1)NC(=O)[C@@H](C)CO`, the composite z-score was -0.535 in [1]; 0.629 in assay [2]; 0.389 in [3]; 0.477 in [5]; 0.0595 in [6]; 0.651 in [7]. The composite z-score was determined as 1.03 in [8], 0.671 in assay [9] and 1.1 in assay [10]. In addition, in assay [4], the z-score is -1.36 (inactive).

For `O=C1CCCC=C1C(O)C1CCCCC1` (stereo not given), the composite z-score was -0.895 in assay [1]; -0.214 in assay [2]; -0.476 in assay [3]; 0.42 in assay [5]; -0.0973 in [6]; 0.309 in assay [7]. For the same compound, the composite z-score in assay [8] was found to be 0.324; in assay [9] it was 0.165; in [10] it was 0.615. In addition, the z-score in assay [4] is 0.301 (inactive).

As to `O=C1[C@H]2CCn3c(=O)n(-c4ccccc4)c(=O)n3[C@H]2[C@H](O)[C@@H]2O[C@H]12`, the composite z-score in [1] was 0.784; in assay [2], -0.418; in assay [3] it was -0.438; in assay [5], 0.837; in assay [6], 0.381; in assay [7] it was 0.299. The composite z-score in [8] was 0.148; in [9] it was 0.427; in [10], 0.269. Also, in [4], the z-score was 0.583 (inactive).

As to `O=C1[C@H]2[C@H]3[C@H](O)[C@H](O)CC(=NOC[C@@H](O)COCc4ccco4)[C@@H]3CC[C@H]2C(=O)N1c1cccc(Oc2ccccc2)c1`, the composite z-score in assay [1] is -0.042; in assay [2], -0.334; in assay [3], -0.885; in assay [5] it was -0.25; in assay [6] it was -0.91; in assay [7], -0.094. Besides, the composite z-score in assay [8] is -0.213; in assay [9], 0.461; in assay [10], 0.831. Further, the z-score in assay [4] is -0.33 (inactive).

As for `CC(C)CON=C1C[C@@H](O)[C@@H](O)[C@@H]2[C@@H]3C(=O)N(Cc4ccccc4)C(=O)[C@@H]3CC[C@H]12`, the composite z-score was 0.296 in assay [1]; -0.373 in assay [2]; -0.583 in assay [3]; 0.415 in assay [5]; 0.314 in assay [6]; 0.553 in assay [7]. In addition, the composite z-score is 0.538 in assay [8], 0.373 in [9] and -0.204 in assay [10]. Also, the z-score in [4] was -1.59 (inactive).

As for `CC(=O)OC[C@H]1O[C@H](CC=NOCC[C@@H]2C=C[C@H](OC(C)=O)[C@@H](COC(C)=O)O2)C=C[C@@H]1OC(C)=O`, the composite z-score is 0.892 in [1]; 0.771 in assay [2]; -0.752 in assay [3]; 1.08 in assay [5]; 0.93 in assay [6]; 0.914 in assay [7]. Besides, the composite z-score in assay [8] was determined as 0.716; in assay [9], 0.864; in [10], 0.103. Moreover, in assay [4], the z-score was 0.525 (inactive).

Take `CCOC(=O)CCN1C(=O)[C@H]2[C@H]3[C@H](O)[C@H](O)CC(=NO[C@@H]4O[C@H](CO)[C@@H](O)[C@H](O)[C@H]4O)[C@@H]3CC[C@H]2C1=O`: the composite z-score was 0.839 in assay [1]; -0.188 in assay [2]; -0.573 in [3]; 1.04 in [5]; 1.26 in [6]; 1.05 in [7]. The composite z-score in [8] was 1.37; in assay [9], 1.27; in assay [10], 0.898. For the same compound, the z-score in assay [4] is -0.104 (inactive).

With `CCOC(=O)[C@H](CC(C)C)NC(=O)CCC1CC(OC(=O)NCc2ccc3c(c2)OCO3)CC2(CCCC(COC(=O)NCCOc3ccccc3)O2)O1` (stereo not given in full), the composite z-score in assay [1] was 0.543; in assay [2], 0.0931; in assay [3], -0.537; in assay [5], 0.866; in [6] it was 0.994; in assay [7], 0.224. The composite z-score was 1.22 in assay [8], 0.826 in assay [9] and 0.267 in assay [10]. Moreover, in assay [4], the z-score was -0.149 (inactive).
